In PubChem BioAssay (Tox21):
Unmarked numbers belong to inactive results. Results filed as inconclusive are left out. Entries that show only a call come without a potency. Activity calls are given as the source filed them. Unless noted, calls come from the whole dose curve; as a rule, active = well fitted curve in the direction sought with a large enough effect in the repeat runs; inconclusive = weak or mixed curves; inactive = no such curve, though single readings can be large; an effect the other way counts as inactive or inconclusive.

Key:
[1] = Human pregnane X receptor (PXR) small molecule agonists, qHTS cell viability counter screen (AID 1346977); note: nearly all actives have a fitted effect of over 50% in size
Procedure, shortened: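 Readout is CellTiter-Fluor fluorescence from PXR-Luc HepG2 cells. Plated cells rested 5hr, then were treated with compounds for 24hr at 37C and 5% CO2, with reagent present during the last hour.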

[2] = Caspase-3/7 induction in HepG2 cells by small molecules, qHTS assay (AID 1346978); note: nearly all actives have a fitted effect of over 15% in size
Procedure, shortened: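 Wild-type HepG2 cells, 2,000/well, settled 5 hr at 37 C and 5% CO2, then compound-treated for 17 hr; caspase-3/7 activity read by luminescent Caspase-Glo 3/7 after 30 min at room temperature.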

[3] = Caspase-3/7 induction in CHO-K1 cells by small molecules, qHTS cell viability counter screen (AID 1346979); note: nearly all actives have a fitted effect of over 35% in size; note: potency is the fitted concentration of half-maximal effect
Procedure, shortened: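 To flag cytotoxic compounds, treated CHO-K1 wild-type cells were given CellTiter-Fluor at 16hr and read fluorescently after 1hr at 37C; the caspase-3/7 luminescence was measured in these same wells.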

[4] = Caspase-3/7 induction in HepG2 cells by small molecules, qHTS cell viability counter screen (AID 1346981); note: series mostly up to about 92 µM; nearly all actives have a fitted effect of over 30% in size
Procedure, shortened: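 Counter screen for cytotoxicity: HepG2 exposed 16 hr to compounds, then CellTiter-Fluor viability signal (fluorescence, 1 hr reagent incubation).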

[5] = biological target: Nuclear receptor subfamily 1 group I member 2 (Homo sapiens) (UniProt O75469); assay: Human pregnane X receptor (PXR) activation by small molecules, qHTS assay (AID 1346985); note: nearly all actives have a fitted effect of over 40% in size
Procedure, shortened: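 DPX-2 cells (HepG2 co-transfected with a PXR response element and a CYP3A4-promoter luciferase construct) were seeded at 2,000 per well, rested 5 hr at 37C, then exposed to DMSO-dissolved compounds for 24 hr. Activation was read as luciferase luminescence.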

[6] = biological target: Acetylcholinesterase (Homo sapiens) (UniProt P22303); assay: Acetylcholinesterase (AChE) small molecule antagonists: colormetric cell-based qHTS assay (AID 1347395; calls by dose curve; note: nearly all actives have a fitted effect of over 30% in size; note: potency is the fitted concentration of half-maximal effect)
Procedure, shortened: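 Neuroblastoma line SH-SY5Y supplied the enzyme; cells were preincubated with compound for 30 min at 37 C and 5% CO2. Acetylthiocholine with DTNB was then added for 90 min at 37 C, and thiocholine was measured by colour.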

[7] = biological target: Acetylcholinesterase (Homo sapiens) (UniProt P22303); assay: Acetylcholinesterase (AChE) small molecule antagonists: enzyme-based qHTS assay (AID 1347397; calls by dose curve; note: nearly all actives have a fitted effect of over 55% in size); conditions: Potency: AChE enzyme activity inhibition
Procedure, shortened: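 Recombinant human AChE (50 mU/mL) preincubated with compound 30 min at room temperature; acetylthiocholine plus DTNB then added, and thiocholine formation read colorimetrically after 10 min at room temperature. DMSO served as vehicle control.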

[8] = biological target: Acetylcholinesterase (Homo sapiens) (UniProt P22303); assay: Acetylcholinesterase (AChE) small molecule antagonists: fluorescence cell-based qHTS assay (AID 1347398; calls by dose curve; note: nearly all actives have a fitted effect of over 50% in size); conditions: Potency: AChE activity
Procedure, shortened: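 SH-SY5Y cells (2000/well), attached overnight, incubated with compound 30 min at 37 C. Acetylthiocholine plus Thiolite Green then added for 40 min at room temperature. Thiocholine fluorescence (Ex/Em 490/520 nm) reports cellular AChE activity.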

[9] = biological target: Acetylcholinesterase (Homo sapiens) (UniProt P22303); assay: Acetylcholinesterase (AChE) small molecule antagonists: enzyme-based qHTS assay with human liver microsomes (AID 1347399; calls by dose curve; note: nearly all actives have a fitted effect of over 60% in size); conditions: Potency: qHTS inhibition
Procedure, shortened: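 Recombinant human AChE (50 mU/mL in the enzyme mix) and human liver microsomes (0.25 mg/mL final) were preincubated with compound and NADPH (0.25 mg/mL final) for 30 min at 37 C. Acetylthiocholine/DTNB was then added; thiocholine was read colorimetrically after 10 min at room temperature.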

[10] = biological target: Nuclear receptor subfamily 1 group I member 2 (Homo sapiens) (UniProt O75469); assay: Human pregnane X receptor (PXR) small molecule agonists, qHTS assay (AID 1346982); note: nearly all actives have a fitted effect of over 35% in size; note: potency is the fitted concentration of half-maximal effect
Procedure, shortened: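 Luminescence (ONE-Glo, 30 min RT) after 24 hr compound exposure of PXR-Luc HepG2 cells; cells rested 5 hr post-plating in 5% charcoal-stripped FBS medium.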

[11] = biological target: Cytochrome P450 2C19 (Homo sapiens) (UniProt P33261); assay: Cytochrome P450 Family 2 Subfamily C Member 19 (CYP2C19) small molecule antagonists: luciferase reporter qHTS assay (AID 1671197); note: nearly all actives have a fitted effect of over 65% in size; note: potency is the fitted concentration of half-maximal effect
Procedure, shortened: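 P450-Glo CYP2C19 screening system; proluciferin substrate; DMSO compound stocks; 10 min RT preincubation; NADPH regeneration, 1 h at 37C; luciferin detection reagent, 20 min RT; luminescence as RLU.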

[12] = biological target: Cytochrome P450 2C9 (Homo sapiens) (UniProt P11712); assay: Cytochrome P450 Family 2 Subfamily C Member 9 (CYP2C9) small molecule antagonists: luciferase reporter qHTS assay (AID 1671198); note: nearly all actives have a fitted effect of over 50% in size; note: potency is the fitted concentration of half-maximal effect
Procedure, shortened: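 P450-Glo proluciferin substrate with CYP2C9 enzyme; 10 min RT preincubation, then NADPH regeneration 1 h at 37C; luciferin detection reagent 20 min RT, luminescence in relative luminescence units.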

[13] = biological target: Cytochrome P450 1A2 (Homo sapiens) (UniProt P05177); assay: Cytochrome P450 Family 1 Subfamily A Member 2 (CYP1A2) small molecule antagonists: luciferase reporter qHTS assay (AID 1671199); note: nearly all actives have a fitted effect of over 50% in size; note: potency is the fitted concentration of half-maximal effect
Procedure, shortened: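 Signal from luciferin formed by CYP1A2 from a proluciferin substrate is read as luminescence, expressed in relative luminescence units. Compounds sit with enzyme 10 min, NADPH-driven reaction runs 1 h, all at room temperature.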

[14] = biological target: Voltage-gated inwardly rectifying potassium channel KCNH2 (Homo sapiens) (UniProt Q12809); assay: Human Ether-a-go-go-Related Gene (hERG) channel small molecule antagonists: fluorescence cell-based qHTS assay (AID 1671200)
Procedure, shortened: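 Measured: Tl+ flux via fluorescence (480/540 nm) in hERG-expressing U2OS cells after 1 h dye loading at room temperature.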

[15] = biological target: Cytochrome P450 3A4 (Homo sapiens) (UniProt P08684); assay: Cytochrome P450 Family 3 Subfamily A Member 4 (CYP3A4) small molecule antagonists: luciferase reporter qHTS assay (AID 1671201); note: nearly all actives have a fitted effect of over 50% in size; note: potency is the fitted concentration of half-maximal effect
Procedure, shortened: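 Setup: enzyme-substrate mix, compound pin transfer, 10 min RT. Reaction: NADPH regeneration solution, 1 h RT. Readout: detection reagent stops turnover, luminescence measured after 20 min, expressed in relative luminescence units.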

[16] = biological target: Cytochrome P450 2D6 (Homo sapiens) (UniProt P10635); assay: Cytochrome P450 Family 2 Subfamily D Member 6 (CYP2D6) small molecule antagonists: luciferase reporter qHTS assay (AID 1671196); note: nearly all actives have a fitted effect of over 50% in size; note: potency is the fitted concentration of half-maximal effect
Procedure, shortened: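 Inhibition of CYP2D6 was gauged by loss of luminescence, since light produced tracks the luciferin generated from a proluciferin substrate. A 10 min room-temperature preincubation preceded 1 h NADPH-supported turnover.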

[17] = biological target: Nuclear receptor subfamily 1 group I member 2 (Homo sapiens) (UniProt O75469); assay: CYP3A4 induction through human pregnane X receptor (PXR) by small molecules, qHTS assay (AID 1346984); note: nearly all actives have a fitted effect of over 40% in size
Procedure, shortened: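 DPX-2 reporter cells; 24h cpd, 37C; Luciferin-IPA 3uM final x3h; One-Glo 30 min RT; lumi read.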

[18] = Caspase-3/7 induction in CHO-K1 cells by small molecules, qHTS assay (AID 1346980); note: nearly all actives have a fitted effect of over 15% in size
Procedure, shortened: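 Wild-type CHO-K1 cells exposed to compounds for 17hr at 37 C, 5% CO2. Caspase-3/7 activity then measured by Caspase-Glo 3/7 luminescence after 30min at room temperature.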

Sequence of Cytochrome P450 3A4 (Homo sapiens) (P08684 whole entry, looked up): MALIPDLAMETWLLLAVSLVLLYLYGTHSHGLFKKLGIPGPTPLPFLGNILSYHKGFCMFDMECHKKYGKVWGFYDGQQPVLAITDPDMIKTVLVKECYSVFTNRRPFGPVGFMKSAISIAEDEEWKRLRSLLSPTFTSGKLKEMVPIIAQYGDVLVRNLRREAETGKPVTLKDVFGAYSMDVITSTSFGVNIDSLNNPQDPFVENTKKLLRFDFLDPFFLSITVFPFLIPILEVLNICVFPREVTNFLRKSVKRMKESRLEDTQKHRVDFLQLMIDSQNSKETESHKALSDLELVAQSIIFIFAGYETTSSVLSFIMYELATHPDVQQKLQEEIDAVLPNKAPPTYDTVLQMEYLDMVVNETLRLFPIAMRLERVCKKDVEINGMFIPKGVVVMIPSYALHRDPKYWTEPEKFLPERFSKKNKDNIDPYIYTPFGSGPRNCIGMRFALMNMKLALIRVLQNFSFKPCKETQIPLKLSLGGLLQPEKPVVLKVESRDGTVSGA
Sequence of Cytochrome P450 1A2 (Homo sapiens) (P05177 whole entry, looked up): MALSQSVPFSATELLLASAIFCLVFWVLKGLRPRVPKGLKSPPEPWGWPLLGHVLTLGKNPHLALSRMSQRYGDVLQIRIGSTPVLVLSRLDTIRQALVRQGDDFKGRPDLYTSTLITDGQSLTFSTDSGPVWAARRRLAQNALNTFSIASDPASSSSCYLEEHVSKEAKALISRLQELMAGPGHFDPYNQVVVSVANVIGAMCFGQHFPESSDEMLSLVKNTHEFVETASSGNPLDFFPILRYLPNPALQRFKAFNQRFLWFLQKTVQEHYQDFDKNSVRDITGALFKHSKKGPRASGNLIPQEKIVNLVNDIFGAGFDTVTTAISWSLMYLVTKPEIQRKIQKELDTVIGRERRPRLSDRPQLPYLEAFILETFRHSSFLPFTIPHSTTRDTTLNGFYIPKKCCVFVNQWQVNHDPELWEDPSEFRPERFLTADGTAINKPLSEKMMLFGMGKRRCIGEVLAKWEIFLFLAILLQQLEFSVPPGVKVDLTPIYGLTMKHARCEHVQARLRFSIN
Sequence of Acetylcholinesterase (Homo sapiens) (P22303 whole entry, looked up): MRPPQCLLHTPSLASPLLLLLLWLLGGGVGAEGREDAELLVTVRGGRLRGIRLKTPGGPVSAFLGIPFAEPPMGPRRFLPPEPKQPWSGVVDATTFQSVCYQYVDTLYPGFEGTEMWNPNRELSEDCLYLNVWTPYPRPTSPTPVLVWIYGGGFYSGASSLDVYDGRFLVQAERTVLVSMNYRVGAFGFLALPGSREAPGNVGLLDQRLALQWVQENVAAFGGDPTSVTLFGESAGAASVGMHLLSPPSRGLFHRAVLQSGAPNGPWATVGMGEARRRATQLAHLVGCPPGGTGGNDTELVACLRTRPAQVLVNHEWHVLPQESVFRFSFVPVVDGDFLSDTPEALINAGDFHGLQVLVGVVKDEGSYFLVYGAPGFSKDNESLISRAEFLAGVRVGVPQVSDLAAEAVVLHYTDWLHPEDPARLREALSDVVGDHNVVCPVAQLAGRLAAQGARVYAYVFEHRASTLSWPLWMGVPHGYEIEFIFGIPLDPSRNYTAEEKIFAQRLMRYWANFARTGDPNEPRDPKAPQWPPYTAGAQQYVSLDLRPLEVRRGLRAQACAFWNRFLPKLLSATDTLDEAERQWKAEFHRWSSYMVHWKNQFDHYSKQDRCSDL
Sequence of Voltage-gated inwardly rectifying potassium channel KCNH2 (Homo sapiens) (Q12809 whole entry, looked up): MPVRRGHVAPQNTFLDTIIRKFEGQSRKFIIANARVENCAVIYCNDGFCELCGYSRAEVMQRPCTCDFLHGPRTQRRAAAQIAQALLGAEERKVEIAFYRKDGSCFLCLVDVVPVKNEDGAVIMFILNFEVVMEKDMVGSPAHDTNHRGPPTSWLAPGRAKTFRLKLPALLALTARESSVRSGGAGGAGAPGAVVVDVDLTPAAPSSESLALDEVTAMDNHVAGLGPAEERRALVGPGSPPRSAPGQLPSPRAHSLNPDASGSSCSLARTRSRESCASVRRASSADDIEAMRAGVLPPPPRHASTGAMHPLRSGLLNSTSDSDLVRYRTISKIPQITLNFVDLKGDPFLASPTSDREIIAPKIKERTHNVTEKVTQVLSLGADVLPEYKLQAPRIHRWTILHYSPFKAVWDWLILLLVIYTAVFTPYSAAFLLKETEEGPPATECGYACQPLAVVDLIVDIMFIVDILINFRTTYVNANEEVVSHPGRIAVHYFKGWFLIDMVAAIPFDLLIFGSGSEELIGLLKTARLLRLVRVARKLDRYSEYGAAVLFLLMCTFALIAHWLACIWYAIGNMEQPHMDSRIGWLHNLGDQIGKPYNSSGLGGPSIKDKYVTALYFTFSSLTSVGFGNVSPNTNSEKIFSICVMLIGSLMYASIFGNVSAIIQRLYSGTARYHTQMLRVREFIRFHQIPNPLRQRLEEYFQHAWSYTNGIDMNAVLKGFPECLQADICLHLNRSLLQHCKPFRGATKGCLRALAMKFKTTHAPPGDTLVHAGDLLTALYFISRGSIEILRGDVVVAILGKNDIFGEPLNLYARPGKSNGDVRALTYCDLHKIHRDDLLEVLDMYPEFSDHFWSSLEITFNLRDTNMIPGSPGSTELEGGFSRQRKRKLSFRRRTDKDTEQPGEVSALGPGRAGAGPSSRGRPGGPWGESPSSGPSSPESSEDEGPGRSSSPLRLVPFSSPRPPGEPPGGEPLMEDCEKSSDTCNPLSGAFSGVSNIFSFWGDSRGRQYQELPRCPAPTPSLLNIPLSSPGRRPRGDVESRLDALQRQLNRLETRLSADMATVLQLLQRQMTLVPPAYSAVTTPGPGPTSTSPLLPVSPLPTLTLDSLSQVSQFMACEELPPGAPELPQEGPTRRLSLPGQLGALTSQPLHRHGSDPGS
Sequence of Cytochrome P450 2C9 (Homo sapiens) (P11712 whole entry, looked up): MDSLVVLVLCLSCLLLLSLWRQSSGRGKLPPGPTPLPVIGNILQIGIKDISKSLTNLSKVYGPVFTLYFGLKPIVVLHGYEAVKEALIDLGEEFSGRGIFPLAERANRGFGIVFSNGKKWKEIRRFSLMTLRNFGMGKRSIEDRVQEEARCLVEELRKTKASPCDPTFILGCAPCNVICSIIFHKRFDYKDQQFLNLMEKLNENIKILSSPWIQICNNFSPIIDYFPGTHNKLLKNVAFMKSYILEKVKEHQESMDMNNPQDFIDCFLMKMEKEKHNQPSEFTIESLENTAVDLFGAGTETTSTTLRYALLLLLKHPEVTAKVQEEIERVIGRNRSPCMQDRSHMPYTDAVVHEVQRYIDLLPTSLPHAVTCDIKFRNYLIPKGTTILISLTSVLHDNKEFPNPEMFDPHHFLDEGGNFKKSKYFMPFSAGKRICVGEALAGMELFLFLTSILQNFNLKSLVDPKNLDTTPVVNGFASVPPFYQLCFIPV
Sequence of Nuclear receptor subfamily 1 group I member 2 (Homo sapiens) (O75469 whole entry, looked up): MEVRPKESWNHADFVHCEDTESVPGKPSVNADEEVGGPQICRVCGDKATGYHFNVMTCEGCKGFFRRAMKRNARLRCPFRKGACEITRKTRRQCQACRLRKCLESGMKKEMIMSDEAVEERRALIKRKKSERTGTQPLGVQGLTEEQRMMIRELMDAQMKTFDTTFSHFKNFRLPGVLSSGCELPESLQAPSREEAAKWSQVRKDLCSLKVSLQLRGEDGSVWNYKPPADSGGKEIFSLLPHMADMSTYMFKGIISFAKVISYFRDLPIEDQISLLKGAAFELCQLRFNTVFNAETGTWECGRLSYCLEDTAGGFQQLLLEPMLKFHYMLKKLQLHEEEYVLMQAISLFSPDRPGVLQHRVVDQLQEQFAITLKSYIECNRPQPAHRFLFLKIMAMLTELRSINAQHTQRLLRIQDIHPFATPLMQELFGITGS
Sequence of Cytochrome P450 2D6 (Homo sapiens) (P10635 whole entry, looked up): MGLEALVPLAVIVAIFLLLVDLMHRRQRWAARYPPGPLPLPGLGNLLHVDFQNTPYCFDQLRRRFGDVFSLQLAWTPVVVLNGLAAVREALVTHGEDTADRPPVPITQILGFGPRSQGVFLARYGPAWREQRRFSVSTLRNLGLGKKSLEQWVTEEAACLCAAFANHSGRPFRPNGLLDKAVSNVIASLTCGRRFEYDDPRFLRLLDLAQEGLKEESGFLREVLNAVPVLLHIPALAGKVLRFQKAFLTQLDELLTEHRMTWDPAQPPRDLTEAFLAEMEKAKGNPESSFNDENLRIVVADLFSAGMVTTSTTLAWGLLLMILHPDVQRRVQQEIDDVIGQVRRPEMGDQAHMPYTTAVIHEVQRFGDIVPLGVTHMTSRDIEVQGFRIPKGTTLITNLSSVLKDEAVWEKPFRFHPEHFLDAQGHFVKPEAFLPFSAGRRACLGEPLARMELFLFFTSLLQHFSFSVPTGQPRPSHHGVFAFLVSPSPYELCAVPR
Sequence of Cytochrome P450 2C19 (Homo sapiens) (P33261 whole entry, looked up): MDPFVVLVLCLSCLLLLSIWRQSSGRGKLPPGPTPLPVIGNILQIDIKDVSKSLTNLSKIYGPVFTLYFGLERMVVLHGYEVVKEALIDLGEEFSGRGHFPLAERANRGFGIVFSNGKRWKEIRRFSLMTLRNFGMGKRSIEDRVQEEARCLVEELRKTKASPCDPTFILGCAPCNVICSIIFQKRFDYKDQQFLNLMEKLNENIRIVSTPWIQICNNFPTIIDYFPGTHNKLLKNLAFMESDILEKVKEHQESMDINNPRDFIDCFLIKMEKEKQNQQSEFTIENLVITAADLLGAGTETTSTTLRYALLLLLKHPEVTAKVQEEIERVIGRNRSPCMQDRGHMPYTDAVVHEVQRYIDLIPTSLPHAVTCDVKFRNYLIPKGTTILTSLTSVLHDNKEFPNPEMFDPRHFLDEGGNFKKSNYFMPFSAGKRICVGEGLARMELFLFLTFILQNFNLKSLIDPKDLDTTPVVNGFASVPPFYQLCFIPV

Compound | Potency [1] | Potency [2] | Potency [3] | Potency [4] | Potency [5] | Potency [6] | Potency [7] | Potency [8] | Potency [9] | Potency [10] | Potency [11] | Potency [12] | Potency [13] | Potency [14] | Potency [15] | Potency [16] | Potency [17] | Potency [18]
CC(=O)[C@H]1CC[C@H]2[C@@H]3CC[C@H]4C[C@H](O)CC[C@]4(C)[C@H]3C(=O)C[C@]12C | inactive | inactive | inactive | inactive | inactive | inactive | inactive | inactive | inactive | – | – | – | – | – | – | – | – | –
CC(=O)CCc1ccc2c(c1)OCO2 | inactive | inactive | inactive | inactive | – | inactive | inactive | inactive | inactive | inactive | 35.6 µM (active) | 31.7 µM (active) | 0.633 µM (active) | inactive | 22.4 µM (active) | – | – | –
C1CCC(C2CCCCC2)CC1 | inactive | inactive | inactive | inactive | – | inactive | inactive | inactive | inactive | inactive | inactive | inactive | – | inactive | inactive | inactive | – | –
O=C(CCN1CC1)OCC(CO)(COC(=O)CCN1CC1)COC(=O)CCN1CC1 | inactive | inactive | inactive | inactive | – | inactive | inactive | inactive | inactive | inactive | inactive | inactive | – | – | inactive | inactive | – | –
COc1cc(OC)nc(NC(=O)NS(=O)(=O)c2ncccc2C(=O)N(C)C)n1 | inactive | inactive | inactive | inactive | – | inactive | inactive | inactive | inactive | inactive | inactive | inactive | – | inactive | – | – | – | –
CNC(=O)N(C)c1nc2ccccc2s1 | inactive | inactive | inactive | inactive | – | inactive | – | inactive | inactive | 30.6 µM (active) | 39.9 µM (active) | 39.9 µM (active) | – | – | – | – | – | –
Nc1ccccc1Cl | inactive | inactive | inactive | inactive | – | inactive | – | – | inactive | inactive | inactive | inactive | – | inactive | inactive | 6.87 µM (active) | – | –
Cc1nnc2n1-c1sc(CCC(=O)N3CCOCC3)cc1C(c1ccccc1Cl)=NC2 | inactive | inactive | inactive | inactive | – | inactive | – | inactive | – | inactive | inactive | inactive | inactive | inactive | – | inactive | – | –
O=C1CN=C(c2ccccc2)c2cc([N+](=O)[O-])ccc2N1 | inactive | inactive | inactive | inactive | inactive | inactive | inactive | inactive | inactive | – | inactive | – | inactive | inactive | – | – | inactive | –
CCC/C(=N\OCC)C1=C(O)CC(CC(C)SCC)CC1=O (stereo not given) | inactive | inactive | inactive | inactive | – | inactive | inactive | inactive | inactive | 48.9 µM (active) | 8.99 µM (active) | 31.9 µM (active) | – | inactive | inactive | – | – | –
O=P(O)(Oc1ccccc1)Oc1ccccc1 | inactive | inactive | inactive | – | – | inactive | inactive | – | inactive | inactive | – | 39.9 µM (active) | inactive | inactive | inactive | – | – | inactive
COc1cccc(C(=O)NN(C(=O)c2cc(C)cc(C)c2)C(C)(C)C)c1C | inactive | inactive | 61.1 µM (active) | – | – | inactive | – | inactive | inactive | inactive | 3.56 µM (active) | 17.8 µM (active) | inactive | inactive | 0.71 µM (active) | – | – | inactive
CN(C)CCc1ccc(O)cc1 | inactive | inactive | – | inactive | inactive | inactive | inactive | inactive | inactive | inactive | inactive | inactive | inactive | inactive | inactive | inactive | inactive | inactive
CCN(CC)C(C)C(=O)c1ccccc1 (stereo not given) | inactive | inactive | – | inactive | inactive | inactive | inactive | inactive | inactive | inactive | inactive | inactive | inactive | inactive | – | 19.5 µM (active) | inactive | inactive
BrCCCCCCBr | inactive | inactive | inactive | inactive | – | 63.3 µM (active) | inactive | – | inactive | inactive | 25.2 µM (active) | – | 63.3 µM (active) | inactive | inactive | inactive | – | –
O=[N+]([O-])c1ccc2c3c(cccc13)CC2 | inactive | inactive | inactive | inactive | – | inactive | – | inactive | inactive | 54.5 µM (active) | 35.6 µM (active) | inactive | – | inactive | – | inactive | – | –
